# Test results as given in paper PMC7862700, “An all-to-all approach to the identification of sequence-specific readers for epigenetic DNA modifications on cytosine”.
# Tests used:
# Assay in all cases: DAPPL (digital affinity profiling via proximity ligation, sequencing); 10 mM Tris-HCl pH 7.5, 50 mM NaCl, 1 mM DTT, 4% glycerol, room temperature, 30 min; GST-TFs on glutathione beads, 16-mer random dsDNA library, 0.1% formaldehyde crosslink after washing; high values mean tight binding
# [1] = target: T1, FLI1 (Homo sapiens, UniProt Q01543 1-452); conditions: protein: recombinant; tags: N-terminal GST; dsDNA, one strand shown
# T1 sequence: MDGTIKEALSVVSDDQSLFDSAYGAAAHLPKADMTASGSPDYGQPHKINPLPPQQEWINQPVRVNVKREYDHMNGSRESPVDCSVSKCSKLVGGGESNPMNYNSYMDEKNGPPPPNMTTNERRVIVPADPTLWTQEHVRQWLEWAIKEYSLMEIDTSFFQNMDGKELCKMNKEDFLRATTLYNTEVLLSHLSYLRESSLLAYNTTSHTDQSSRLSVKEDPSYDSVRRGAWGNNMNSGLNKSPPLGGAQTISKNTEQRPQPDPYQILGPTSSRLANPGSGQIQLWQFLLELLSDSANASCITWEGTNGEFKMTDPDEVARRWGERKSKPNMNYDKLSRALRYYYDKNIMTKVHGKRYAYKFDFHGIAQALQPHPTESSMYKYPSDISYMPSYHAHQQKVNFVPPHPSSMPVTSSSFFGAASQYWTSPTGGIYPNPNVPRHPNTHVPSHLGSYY
# Procedure, shortened: (§1)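 Human transcription factors were made in yeast as GST fusions, captured on glutathione beads and barcoded with DNA. With a tag-only sample included, the pool was incubated with 200 nmole of a random double-stranded 16-mer DNA library in Tris/NaCl/DTT/glycerol buffer at room temperature for 30 min, then crosslinked with 0.1% formaldehyde after washing, ligated by proximity, amplified and sequenced. For binding signal, each hexamer's read frequency for a factor is divided by its frequency for the tag-only sample.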
# [2] = target: T2, ELK1 (Homo sapiens, UniProt P19419 1-428); conditions: protein: recombinant; tags: N-terminal GST; dsDNA, one strand shown
# T2 sequence: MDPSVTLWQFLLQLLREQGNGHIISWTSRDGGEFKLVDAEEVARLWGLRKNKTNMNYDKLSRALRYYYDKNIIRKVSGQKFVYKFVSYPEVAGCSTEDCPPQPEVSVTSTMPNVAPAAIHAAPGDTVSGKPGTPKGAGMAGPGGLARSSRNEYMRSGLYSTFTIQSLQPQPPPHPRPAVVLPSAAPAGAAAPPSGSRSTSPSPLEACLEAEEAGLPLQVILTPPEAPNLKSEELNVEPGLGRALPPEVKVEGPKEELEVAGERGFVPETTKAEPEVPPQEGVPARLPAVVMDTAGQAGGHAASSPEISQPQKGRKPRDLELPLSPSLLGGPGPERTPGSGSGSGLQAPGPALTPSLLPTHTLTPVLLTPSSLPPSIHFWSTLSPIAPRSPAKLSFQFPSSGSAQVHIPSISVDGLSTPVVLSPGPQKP
# Procedure, shortened: as §1
# [3] = target: T3, GABPA (Homo sapiens, UniProt Q06546 1-454); conditions: protein: recombinant; tags: N-terminal GST; dsDNA, one strand shown
# T3 sequence: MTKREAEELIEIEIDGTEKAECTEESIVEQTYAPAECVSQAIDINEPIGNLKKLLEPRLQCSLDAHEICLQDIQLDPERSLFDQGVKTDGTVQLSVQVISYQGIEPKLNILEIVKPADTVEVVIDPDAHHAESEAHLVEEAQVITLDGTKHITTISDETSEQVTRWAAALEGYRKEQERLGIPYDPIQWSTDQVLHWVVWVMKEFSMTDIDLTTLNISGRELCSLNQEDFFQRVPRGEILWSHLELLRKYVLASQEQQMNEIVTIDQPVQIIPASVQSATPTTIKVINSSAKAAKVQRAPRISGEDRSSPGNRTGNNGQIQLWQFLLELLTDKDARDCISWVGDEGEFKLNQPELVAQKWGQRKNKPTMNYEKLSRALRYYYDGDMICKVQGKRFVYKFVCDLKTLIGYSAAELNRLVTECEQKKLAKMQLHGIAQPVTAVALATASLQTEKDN
# Procedure, shortened: as §1
# [4] = target: T4, ERG (Homo sapiens, UniProt P11308 1-479); conditions: protein: recombinant; tags: N-terminal GST; dsDNA, one strand shown
# T4 sequence: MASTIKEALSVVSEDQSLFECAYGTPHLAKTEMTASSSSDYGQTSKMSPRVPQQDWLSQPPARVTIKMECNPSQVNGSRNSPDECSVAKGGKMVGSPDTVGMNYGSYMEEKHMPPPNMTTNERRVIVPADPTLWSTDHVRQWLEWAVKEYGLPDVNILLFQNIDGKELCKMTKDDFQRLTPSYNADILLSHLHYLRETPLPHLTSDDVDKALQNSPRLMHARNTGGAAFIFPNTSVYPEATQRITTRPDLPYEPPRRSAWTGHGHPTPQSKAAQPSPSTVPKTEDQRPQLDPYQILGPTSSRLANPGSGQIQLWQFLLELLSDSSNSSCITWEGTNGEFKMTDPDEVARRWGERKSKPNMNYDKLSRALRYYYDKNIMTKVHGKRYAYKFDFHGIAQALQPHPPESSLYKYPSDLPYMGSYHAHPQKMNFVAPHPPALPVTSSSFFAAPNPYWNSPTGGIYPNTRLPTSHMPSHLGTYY
# Procedure, shortened: as §1
# [5] = target: ELF1 (Homo sapiens, UniProt P32519 1-619); conditions: protein: recombinant; tags: N-terminal GST; dsDNA, one strand shown
# Sequence of ELF1 (P32519 whole entry): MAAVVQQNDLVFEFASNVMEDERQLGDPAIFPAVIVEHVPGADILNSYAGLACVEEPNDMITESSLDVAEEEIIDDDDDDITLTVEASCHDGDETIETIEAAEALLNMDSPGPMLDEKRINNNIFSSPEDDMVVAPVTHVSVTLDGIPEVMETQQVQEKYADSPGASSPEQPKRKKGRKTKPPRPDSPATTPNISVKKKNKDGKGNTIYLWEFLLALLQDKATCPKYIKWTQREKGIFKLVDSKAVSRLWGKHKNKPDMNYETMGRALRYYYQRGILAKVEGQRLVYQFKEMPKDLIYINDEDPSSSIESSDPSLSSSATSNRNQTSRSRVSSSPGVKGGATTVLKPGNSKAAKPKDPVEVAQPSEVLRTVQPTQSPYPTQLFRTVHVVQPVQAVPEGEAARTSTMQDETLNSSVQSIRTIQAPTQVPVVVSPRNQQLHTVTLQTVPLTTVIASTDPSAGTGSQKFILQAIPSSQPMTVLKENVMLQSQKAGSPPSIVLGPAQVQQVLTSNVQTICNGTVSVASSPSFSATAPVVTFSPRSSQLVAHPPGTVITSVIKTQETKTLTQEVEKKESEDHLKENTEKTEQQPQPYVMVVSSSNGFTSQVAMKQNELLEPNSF
# Procedure, shortened: as §1
# [6] = target: T5, EHF (Homo sapiens, UniProt Q9NZC4 1-300); conditions: protein: recombinant; tags: N-terminal GST; dsDNA, one strand shown
# T5 sequence: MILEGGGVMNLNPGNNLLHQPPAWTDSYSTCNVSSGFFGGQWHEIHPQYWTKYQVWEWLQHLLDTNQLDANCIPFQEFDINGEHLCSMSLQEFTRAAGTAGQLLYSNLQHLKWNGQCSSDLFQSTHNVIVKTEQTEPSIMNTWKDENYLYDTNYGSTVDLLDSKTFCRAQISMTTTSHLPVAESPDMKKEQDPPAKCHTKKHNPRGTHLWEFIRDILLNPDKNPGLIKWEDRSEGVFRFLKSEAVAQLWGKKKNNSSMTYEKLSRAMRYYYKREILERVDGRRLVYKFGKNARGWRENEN
# Procedure, shortened: as §1
# [7] = target: SPI1 (Homo sapiens, UniProt P17947 1-270); conditions: protein: recombinant; tags: N-terminal GST; dsDNA, one strand shown
# Procedure, shortened: as §1
# [8] = target: SPIB (Homo sapiens, UniProt Q01892 1-262); conditions: protein: recombinant; tags: N-terminal GST; dsDNA, one strand shown
# Sequence of SPIB (Q01892 whole entry): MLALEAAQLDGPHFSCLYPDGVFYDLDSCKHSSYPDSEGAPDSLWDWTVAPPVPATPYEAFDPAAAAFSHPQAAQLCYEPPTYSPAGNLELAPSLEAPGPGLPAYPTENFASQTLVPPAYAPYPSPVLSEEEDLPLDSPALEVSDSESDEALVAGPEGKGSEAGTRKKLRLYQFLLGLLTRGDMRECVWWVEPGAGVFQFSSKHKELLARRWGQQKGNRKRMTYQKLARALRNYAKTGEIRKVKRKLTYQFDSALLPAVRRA
# Procedure, shortened: as §1
# [9] = target: T6, ELK3 (Homo sapiens, UniProt P41970 1-407); conditions: protein: recombinant; tags: N-terminal GST; dsDNA, one strand shown
# T6 sequence: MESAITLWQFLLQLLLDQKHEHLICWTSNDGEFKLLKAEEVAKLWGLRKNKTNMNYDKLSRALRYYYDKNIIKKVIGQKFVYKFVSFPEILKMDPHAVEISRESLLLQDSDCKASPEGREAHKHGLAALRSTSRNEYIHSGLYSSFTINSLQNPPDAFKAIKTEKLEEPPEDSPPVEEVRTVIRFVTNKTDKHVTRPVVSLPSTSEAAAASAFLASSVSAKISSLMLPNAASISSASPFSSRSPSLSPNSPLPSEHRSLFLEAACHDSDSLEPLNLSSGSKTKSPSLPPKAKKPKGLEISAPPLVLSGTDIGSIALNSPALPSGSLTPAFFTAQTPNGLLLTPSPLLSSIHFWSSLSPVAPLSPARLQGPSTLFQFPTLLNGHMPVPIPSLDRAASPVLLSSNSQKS
# Procedure, shortened: as §1
# [10] = target: T7, FEV (Homo sapiens, UniProt Q99581 1-238); conditions: protein: recombinant; tags: N-terminal GST; dsDNA, one strand shown
# T7 sequence: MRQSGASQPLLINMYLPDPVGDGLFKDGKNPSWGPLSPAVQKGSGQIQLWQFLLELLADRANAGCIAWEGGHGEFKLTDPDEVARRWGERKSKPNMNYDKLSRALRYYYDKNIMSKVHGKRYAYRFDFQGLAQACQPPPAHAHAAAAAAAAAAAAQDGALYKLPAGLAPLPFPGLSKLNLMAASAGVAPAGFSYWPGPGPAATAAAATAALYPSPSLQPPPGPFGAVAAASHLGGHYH
# Procedure, shortened: as §1
# [11] = target: ETV5 (Homo sapiens, UniProt P41161 1-510); conditions: protein: recombinant; tags: N-terminal GST; dsDNA, one strand shown
# Sequence of ETV5 (P41161 whole entry): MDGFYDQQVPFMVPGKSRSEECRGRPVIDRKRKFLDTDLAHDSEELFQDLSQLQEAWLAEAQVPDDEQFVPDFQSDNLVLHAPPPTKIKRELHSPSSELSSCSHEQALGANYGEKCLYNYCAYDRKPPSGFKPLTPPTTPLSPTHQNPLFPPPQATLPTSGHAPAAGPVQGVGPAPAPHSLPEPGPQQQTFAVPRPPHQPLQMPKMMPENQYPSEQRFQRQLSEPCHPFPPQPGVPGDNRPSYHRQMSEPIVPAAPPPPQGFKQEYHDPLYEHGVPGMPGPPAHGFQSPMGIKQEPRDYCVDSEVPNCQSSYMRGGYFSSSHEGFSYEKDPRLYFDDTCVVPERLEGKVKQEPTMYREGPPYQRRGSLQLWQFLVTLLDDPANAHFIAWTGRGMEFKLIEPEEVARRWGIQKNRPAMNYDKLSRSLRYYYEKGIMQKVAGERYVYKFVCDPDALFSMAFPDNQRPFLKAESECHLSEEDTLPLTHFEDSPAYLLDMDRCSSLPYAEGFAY
# Procedure, shortened: as §1
# [12] = target: HSF1 (Homo sapiens, UniProt Q00613 1-529); conditions: protein: recombinant; tags: N-terminal GST; chain copies: 3; dsDNA, one strand shown
# Sequence of HSF1 (Q00613 whole entry): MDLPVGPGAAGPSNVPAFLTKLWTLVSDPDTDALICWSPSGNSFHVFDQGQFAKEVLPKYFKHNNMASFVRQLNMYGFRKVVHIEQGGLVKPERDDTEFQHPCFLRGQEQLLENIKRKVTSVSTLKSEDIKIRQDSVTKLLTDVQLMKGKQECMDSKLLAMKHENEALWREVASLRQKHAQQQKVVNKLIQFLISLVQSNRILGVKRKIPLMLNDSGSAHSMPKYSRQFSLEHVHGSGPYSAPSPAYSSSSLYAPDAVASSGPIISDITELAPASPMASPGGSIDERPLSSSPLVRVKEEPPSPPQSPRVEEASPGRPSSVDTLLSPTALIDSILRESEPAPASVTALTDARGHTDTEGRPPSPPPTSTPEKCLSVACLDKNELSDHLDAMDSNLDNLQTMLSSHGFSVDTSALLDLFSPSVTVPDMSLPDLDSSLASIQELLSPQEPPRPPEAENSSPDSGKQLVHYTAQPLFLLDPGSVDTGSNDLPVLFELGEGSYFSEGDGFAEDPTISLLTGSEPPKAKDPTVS
# Procedure, shortened: as §1
# [13] = target: T8, SPIC (Homo sapiens, UniProt Q8N5J4 1-248); conditions: protein: recombinant; tags: N-terminal GST; dsDNA, one strand shown
# T8 sequence: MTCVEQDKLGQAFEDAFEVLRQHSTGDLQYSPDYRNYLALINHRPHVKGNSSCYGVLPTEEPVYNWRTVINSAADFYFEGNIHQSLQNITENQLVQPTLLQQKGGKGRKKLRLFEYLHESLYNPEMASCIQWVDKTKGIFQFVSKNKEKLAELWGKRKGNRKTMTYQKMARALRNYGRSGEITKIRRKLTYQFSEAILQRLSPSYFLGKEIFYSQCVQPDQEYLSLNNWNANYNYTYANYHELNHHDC
# Procedure, shortened: as §1
# [14] = target: ELF4 (Homo sapiens, UniProt Q99607 1-663); conditions: protein: recombinant; tags: N-terminal GST; dsDNA, one strand shown
# Sequence of ELF4 (Q99607 whole entry): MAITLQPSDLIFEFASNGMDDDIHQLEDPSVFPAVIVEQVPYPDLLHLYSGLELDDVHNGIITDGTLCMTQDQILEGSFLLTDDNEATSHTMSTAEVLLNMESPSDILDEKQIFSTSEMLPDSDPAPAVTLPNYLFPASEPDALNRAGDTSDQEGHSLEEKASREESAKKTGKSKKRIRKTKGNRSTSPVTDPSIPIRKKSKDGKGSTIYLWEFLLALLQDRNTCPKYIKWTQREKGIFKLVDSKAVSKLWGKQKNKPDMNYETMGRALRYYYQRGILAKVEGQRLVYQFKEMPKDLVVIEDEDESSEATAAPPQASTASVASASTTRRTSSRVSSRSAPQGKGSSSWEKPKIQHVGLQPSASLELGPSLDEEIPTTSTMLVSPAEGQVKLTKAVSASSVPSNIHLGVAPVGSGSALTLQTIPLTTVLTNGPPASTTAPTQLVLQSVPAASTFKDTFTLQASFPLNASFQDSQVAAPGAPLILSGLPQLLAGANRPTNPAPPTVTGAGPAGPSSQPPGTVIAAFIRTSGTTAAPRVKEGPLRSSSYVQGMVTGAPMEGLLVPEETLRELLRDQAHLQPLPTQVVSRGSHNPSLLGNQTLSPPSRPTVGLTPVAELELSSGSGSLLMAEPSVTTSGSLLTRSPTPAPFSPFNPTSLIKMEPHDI
# Procedure, shortened: as §1
# [15] = target: T9, ELK4 (Homo sapiens, UniProt P28324-2 1-405); conditions: protein: recombinant; tags: N-terminal GST; dsDNA, one strand shown
# T9 sequence: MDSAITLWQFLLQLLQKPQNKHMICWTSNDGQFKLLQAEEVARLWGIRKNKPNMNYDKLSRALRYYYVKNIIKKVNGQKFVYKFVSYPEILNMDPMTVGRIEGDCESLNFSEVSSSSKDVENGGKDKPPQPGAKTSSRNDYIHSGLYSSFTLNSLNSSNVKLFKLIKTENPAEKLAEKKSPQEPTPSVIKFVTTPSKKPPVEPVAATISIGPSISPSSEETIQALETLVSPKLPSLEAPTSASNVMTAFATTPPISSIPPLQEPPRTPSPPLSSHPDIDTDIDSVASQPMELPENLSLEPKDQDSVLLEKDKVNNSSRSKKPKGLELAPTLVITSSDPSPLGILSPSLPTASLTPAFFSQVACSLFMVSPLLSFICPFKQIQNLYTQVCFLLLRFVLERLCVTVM
# Procedure, shortened: as §1
# [16] = target: T10, ETV2 (Homo sapiens, UniProt O00321 1-342); conditions: protein: recombinant; tags: N-terminal GST; dsDNA, one strand shown
# T10 sequence: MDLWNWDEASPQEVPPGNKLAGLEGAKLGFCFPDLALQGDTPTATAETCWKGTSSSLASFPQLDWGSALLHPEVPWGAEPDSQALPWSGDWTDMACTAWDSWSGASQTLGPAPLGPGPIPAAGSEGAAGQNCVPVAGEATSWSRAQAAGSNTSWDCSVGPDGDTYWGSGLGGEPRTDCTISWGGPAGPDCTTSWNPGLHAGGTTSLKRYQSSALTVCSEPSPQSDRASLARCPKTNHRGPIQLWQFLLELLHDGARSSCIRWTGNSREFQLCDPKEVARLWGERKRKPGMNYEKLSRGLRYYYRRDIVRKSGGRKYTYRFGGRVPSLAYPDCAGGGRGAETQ
# Procedure, shortened: as §1
# [17] = target: T11, ELF3 (Homo sapiens, UniProt P78545 1-371); conditions: protein: recombinant; tags: N-terminal GST; dsDNA, one strand shown
# T11 sequence: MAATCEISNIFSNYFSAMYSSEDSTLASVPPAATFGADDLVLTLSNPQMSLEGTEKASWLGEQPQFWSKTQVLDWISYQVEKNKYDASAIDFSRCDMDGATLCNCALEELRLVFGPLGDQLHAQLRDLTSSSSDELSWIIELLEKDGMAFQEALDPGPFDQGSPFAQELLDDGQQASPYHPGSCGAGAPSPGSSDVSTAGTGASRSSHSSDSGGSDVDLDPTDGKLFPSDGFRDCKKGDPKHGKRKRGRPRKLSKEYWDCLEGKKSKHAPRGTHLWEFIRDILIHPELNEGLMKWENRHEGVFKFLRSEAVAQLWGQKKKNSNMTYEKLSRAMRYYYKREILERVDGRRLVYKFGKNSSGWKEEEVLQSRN
# Procedure, shortened: as §1
# [18] = target: CRX (Homo sapiens, UniProt O43186 1-299); conditions: protein: recombinant; tags: N-terminal GST; dsDNA, one strand shown
# Sequence of CRX (O43186 whole entry): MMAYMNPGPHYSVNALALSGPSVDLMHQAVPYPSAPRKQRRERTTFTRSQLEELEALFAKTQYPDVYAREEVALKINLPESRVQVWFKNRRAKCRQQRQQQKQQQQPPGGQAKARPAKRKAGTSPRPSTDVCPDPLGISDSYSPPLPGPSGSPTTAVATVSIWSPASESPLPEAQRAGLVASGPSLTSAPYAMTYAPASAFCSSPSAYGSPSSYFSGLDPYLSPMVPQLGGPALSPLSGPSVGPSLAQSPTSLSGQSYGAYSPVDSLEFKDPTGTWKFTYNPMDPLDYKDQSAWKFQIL
# Procedure, shortened: as §1
# [19] = target: ETV1 (Homo sapiens, UniProt P50549 1-477); conditions: protein: recombinant; tags: N-terminal GST; dsDNA, one strand shown
# Sequence of ETV1 (P50549 whole entry): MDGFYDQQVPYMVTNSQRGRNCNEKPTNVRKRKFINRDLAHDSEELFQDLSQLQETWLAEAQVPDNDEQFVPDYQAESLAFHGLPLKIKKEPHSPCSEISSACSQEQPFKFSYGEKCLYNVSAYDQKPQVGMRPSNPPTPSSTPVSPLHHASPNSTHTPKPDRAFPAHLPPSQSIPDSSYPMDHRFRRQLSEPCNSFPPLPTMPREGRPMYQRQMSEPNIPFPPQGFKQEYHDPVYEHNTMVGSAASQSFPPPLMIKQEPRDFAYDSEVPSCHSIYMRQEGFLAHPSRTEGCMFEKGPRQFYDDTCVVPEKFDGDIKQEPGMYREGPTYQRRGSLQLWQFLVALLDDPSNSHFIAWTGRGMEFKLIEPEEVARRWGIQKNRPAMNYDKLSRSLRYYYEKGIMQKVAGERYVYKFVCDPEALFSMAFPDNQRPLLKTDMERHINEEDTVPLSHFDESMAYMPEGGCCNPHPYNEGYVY
# Procedure, shortened: as §1
sequence,measurement,setting,value
CTCGTA,binding signal,[1],"1.31 fold enrichment (6-mer frequency, TF over GST control)"
same,binding signal,[2],"1.37 fold enrichment (6-mer frequency, TF over GST control)"
same,binding signal,[3],"1.3 fold enrichment (6-mer frequency, TF over GST control)"
same,binding signal,[4],"1.22 fold enrichment (6-mer frequency, TF over GST control)"
same,binding signal,[5],"1.32 fold enrichment (6-mer frequency, TF over GST control)"
same,binding signal,[6],"1.31 fold enrichment (6-mer frequency, TF over GST control)"
same,binding signal,[7],"1.39 fold enrichment (6-mer frequency, TF over GST control)"
same,binding signal,[8],"1.38 fold enrichment (6-mer frequency, TF over GST control)"
same,binding signal,[9],"1.36 fold enrichment (6-mer frequency, TF over GST control)"
same,binding signal,[10],"1.33 fold enrichment (6-mer frequency, TF over GST control)"
same,binding signal,[11],"1.29 fold enrichment (6-mer frequency, TF over GST control)"
same,binding signal,[12],"1.77 fold enrichment (6-mer frequency, TF over GST control)"
same,binding signal,[13],"1.25 fold enrichment (6-mer frequency, TF over GST control)"
same,binding signal,[14],"1.35 fold enrichment (6-mer frequency, TF over GST control)"
same,binding signal,[15],"1.16 fold enrichment (6-mer frequency, TF over GST control)"
same,binding signal,[16],"1.44 fold enrichment (6-mer frequency, TF over GST control)"
same,binding signal,[17],"1.39 fold enrichment (6-mer frequency, TF over GST control)"
same,binding signal,[18],"1.38 fold enrichment (6-mer frequency, TF over GST control)"
same,binding signal,[19],"1.35 fold enrichment (6-mer frequency, TF over GST control)"
